Sampled rows, rich in hits. Any-hit rate of the full collection: about 21%.
Pf growth 48h – P. falciparum growth inhibition at 48 hours (one generation); P. falciparum luciferase growth in erythrocytes, 48 h; AID 504832; Potency, µM (doses to about 28.7 µM), inactives show at the highest dose activity change, negative = inhibition, actives largely listed as inhibitors; 310,000 tested, 5.9% active; note: potency is the fitted concentration of half-maximal effect; % is set by controls: 0 for no effect and ±100 for the full control effect
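Erythrocytes infected with P. falciparum carrying an integrated firefly luciferase reporter (2% hematocrit, 0.1% parasitemia final) were exposed to compounds in RPMI 1640 with 0.5% Albumax at 37 C, 5% CO2. Growth inhibition was scored as reduced luminescence.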
Shiga inhibitor – Shiga toxin inhibition; inhibition, % at 38.7 µM; Vero cells, Shiga toxin protein synthesis inhibition reporter; 290,000 tested, 9.2% active; in the data active = inhibition mostly above about 28%, no sharp cut-off; inactive = mostly below about 43%; note: 0% is about no effect
AMA1 RON2 block – disrupts binding of P. falciparum AMA1 to RON2; AlphaScreen AMA1-biotinylated RON2 peptide binding; Potency, µM (titrated, usually from 58.2 µM), inactives show at the top dose activity change, negative = inhibition, actives largely listed as inhibitors; 360,000 tested, 0.2% active; AID 720542;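 note: potency is the fitted concentration of half-maximal effect; 0% = vehicle wells and -100% = peptide control; nearly all actives have a fitted effect of over 45% in size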
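AMA1 (3D7) with his tag at 25 nM final met compounds first, then biotinylated RON2 peptide at 25 nM; detection used donor plus acceptor beads, 10 µg/mL apiece, read by AlphaScreen after 30 min at room temperature.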
Pf growth 96h – inhibits malaria parasite growth, 96 h; AID 504834; P. falciparum luciferase reporter growth, 96 h; 320,000 tested, 6.9% active; Potency, µM (highest dose often 28.7 µM), without a hit: at the top dose activity change, negative = inhibition, usual class: inhibitors; note: potency is the fitted concentration of half-maximal effect; % is set by controls: 0 for no effect and ±100 for the full control effect
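Two-generation exposure (96 h) targets delayed-death phenotype. Reporter parasites carrying integrated firefly luciferase, in red cells at 2% hematocrit and 0.05% parasitemia final, kept at 37 C, 5% CO2; luminescence loss indicates inhibition.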
HCV inh – blocks hepatitis C virus | Huh7.5.1 HCVcc-Cre infection, luciferase reporter, 44 h | Potency, µM (top dose mostly 41.8 µM), for the others: top-dose activity change, negative = inhibition, most hits filed as inhibitors | 340,000 tested, 3.4% active; note: potency is the fitted concentration of half-maximal effect; % is set by controls: 0 for no effect and ±100 for the full control effect
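Compounds are dispensed onto cells plated 4 h earlier at 1,000 per well, with HCVcc-Cre virus (about 0.5 moi) added next. Following 44 h of culture, luminescent signal is measured for 15 sec after 15 min with substrate at room temperature.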
Cycloheximide cs – counter-screen for Shiga toxin inhibitors: cycloheximide protein synthesis inhibition | cell reporter, cycloheximide protein synthesis inhibition counterscreen | max response, % | 300,000 tested, 12% active | AID 2314; in the data active = max response mostly above about 13%, no sharp cut-off; inactive = mostly below about 14%; note: read at 38.3 µM for the half of the compounds with a filed dose; 0% is about no effect
* hit, by the source's call; [ ] = remark or other dose. Unless noted, calls come from the whole dose curve; as a rule, active = well fitted curve in the direction sought with a large enough effect; inconclusive = small, poorly fitted or top-dose-only effect, or another doubt; inactive = no such curve, though single readings can be large; an effect the other way counts as inactive or inconclusive.

COC(=O)C1CCN(C2CN(Cc3ccc(C)cc3)S(=O)(=O)C2)CC1 (configuration not stated) was read as AMA1 RON2 block 7%.
O=C1NC(=S)S/C1=C/c1ccc(N2CCOCC2)o1 was read as Pf growth 48h 9%, Shiga inhibitor 30, AMA1 RON2 block 2%, Pf growth 96h 28%, HCV inh inconclusive and Cycloheximide cs 13.
Cc1ccc(C(=O)CCNc2ccccc2)o1 was read as Pf growth 48h -3%, Shiga inhibitor 76*, AMA1 RON2 block 2%, HCV inh -17% and Cycloheximide cs 27*.
For CCN(C[C@H]1N[C@@](CC)(C(=O)OC)[C@H]2C(=O)N(C)C(=O)[C@@H]12)S(=O)(=O)c1ccc(F)cc1 the results were AMA1 RON2 block 6% and HCV inh inconclusive.
Cc1cc(O)cc(O)c1/C=N/NC(=O)c1ccc2c(c1)OCCO2 was read as AMA1 RON2 block 138%.
`CCCCOc1ccc(C(=O)NNC(=O)C2C3C=CC(C3)C2C(=O)O)cc1` (configuration not stated) gave Pf growth 48h -4%, Shiga inhibitor 18, AMA1 RON2 block 13%, Pf growth 96h 0%, HCV inh -13% and Cycloheximide cs 10*.
Screening Cc1cc(C)cc(NC(=O)Nc2ccc(NC(=O)c3ccccc3O)cc2)c1 returned Pf growth 48h 16%, Shiga inhibitor 18, AMA1 RON2 block -3%, Pf growth 96h 17%, HCV inh inconclusive and Cycloheximide cs 4.
CN(C)/C=C/c1onc(-c2ccccc2Cl)c1C#N was read as Pf growth 48h 78%, Shiga inhibitor 69*, AMA1 RON2 block -1%, Pf growth 96h 32%, HCV inh -16% and Cycloheximide cs 42*.
Screening CN1CCN(C(=O)c2cc(COc3c(F)cccc3F)on2)CC1c1ccccc1 (configuration not stated) returned Pf growth 48h -1%, Shiga inhibitor 3, AMA1 RON2 block 12%, Pf growth 96h 4.1µM*, HCV inh -22% and Cycloheximide cs -2.
`CCOc1ccc(N(CC(=O)N2CCCCCC2)S(C)(=O)=O)cc1` gave Pf growth 48h 9%, Shiga inhibitor -5, AMA1 RON2 block 0%, Pf growth 96h 2%, HCV inh 4% and Cycloheximide cs -2.
Screening CC(C)NC(=O)N(C)C[C@@H]1Oc2c(NC(=O)C3CCOCC3)cccc2C(=O)N([C@@H](C)CO)C[C@H]1C returned AMA1 RON2 block 12% and HCV inh 5%.
Screening O=C(N/N=C/c1ccccn1)c1cccc(S(=O)(=O)Nc2ccccc2Cl)c1 returned Pf growth 48h inconclusive, Shiga inhibitor -8, AMA1 RON2 block 85%, Pf growth 96h 12%, HCV inh -21% and Cycloheximide cs -1.
`Cc1cccc(N2CCN(C(=S)c3ccc(-c4ccccc4[N+](=O)[O-])o3)CC2)c1` gave Pf growth 48h -2%, Shiga inhibitor -2, AMA1 RON2 block inconclusive, Pf growth 96h 1%, HCV inh inconclusive and Cycloheximide cs 1.
`O=C(Nc1nnc(-c2ccncc2)o1)c1ccc2ccccc2c1` gave Pf growth 48h 27%, Shiga inhibitor -5, AMA1 RON2 block 92%, Pf growth 96h inconclusive, HCV inh 10% and Cycloheximide cs -2.
`COC1=C(Nc2ccc(C)cc2)C(=O)c2ccccc2C1=O` gave Pf growth 48h 2.3µM*, Shiga inhibitor 102*, AMA1 RON2 block 10µM*, Pf growth 96h 1.2µM*, HCV inh inconclusive and Cycloheximide cs 53*.
For CC(=O)c1c(C)[nH]c(C(=O)NCCc2ccccc2)c1C the results were Pf growth 48h 21%, Shiga inhibitor 104*, AMA1 RON2 block -1%, Pf growth 96h inactive, HCV inh -18% and Cycloheximide cs 36*.
`CCOC(=O)c1c(-c2cccc([N+](=O)[O-])c2)csc1N` gave Pf growth 48h -6%, Shiga inhibitor 11, AMA1 RON2 block -6%, Pf growth 96h 14%, HCV inh -16% and Cycloheximide cs -2.
Screening COc1ccc(S(=O)(=O)N(n2c(C)nnc2-n2nc(C)cc2C)S(=O)(=O)c2ccc(OC)cc2)cc1 returned Pf growth 48h 9%, Shiga inhibitor 20, AMA1 RON2 block -7%, Pf growth 96h -8%, HCV inh 33% and Cycloheximide cs 21*.
Screening CCc1ccccc1NC(=O)c1cc(C2CC2)on1 returned Shiga inhibitor 47, AMA1 RON2 block 2%, Pf growth 96h 1%, HCV inh 2% and Cycloheximide cs 11*.

Bioassay records deposited in PubChem by National Center for Advancing Translational Sciences (NCATS).
